# Screens from PubChem.
# eIF4H FP inh – inhibitors of RNA binding by human eIF4H | Q15056 | eIF4H fluorescence polarization binding assay | inhibition, % at 35 µM | 290,000 compounds, 0.94% hits | AID 2012;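 further: calls also rest on retests at 20 µM and on dose response follow-up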
# APOBEC3G inh – APOBEC3G (human) deaminase inhibition; inhibition, % at 20 µM; Q9HC16; 330,000 compounds, 0.28% hits; recombinant A3G, ssDNA deamination FAM/TAMRA fluorescence; AID 493012;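 active means inhibition of at least 40% at 20 µM, with no more than 30% in the related APOBEC3A deaminase screen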;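 further: plate controls were DMSO wells with A3G for no effect and wells lacking A3G enzyme for full effect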
# Target sequence (Q9HC16 whole entry, looked up): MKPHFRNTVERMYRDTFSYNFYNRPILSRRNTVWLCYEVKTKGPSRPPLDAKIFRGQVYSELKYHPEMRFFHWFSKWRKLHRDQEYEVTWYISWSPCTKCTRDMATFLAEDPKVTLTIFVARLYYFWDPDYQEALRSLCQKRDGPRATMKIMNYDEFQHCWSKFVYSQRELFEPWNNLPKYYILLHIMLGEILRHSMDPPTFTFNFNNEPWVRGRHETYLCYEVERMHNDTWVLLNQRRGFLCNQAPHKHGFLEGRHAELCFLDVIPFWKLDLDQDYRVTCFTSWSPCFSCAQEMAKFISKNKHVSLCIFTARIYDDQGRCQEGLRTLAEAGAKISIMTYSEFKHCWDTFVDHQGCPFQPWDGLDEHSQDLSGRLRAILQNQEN
# PABP FP inh – PABP-poly(A) binding inhibition | 290,000 compounds, 1% hits | AID 2014 | PABP-poly(A) RNA binding, fluorescence polarization | P11940 | calls only at 35 µM;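 further: calls also rest on retests at 20 µM and on dose response follow-up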
# MLLE-PAM2 inh – inhibitors of microRNA-mediated deadenylation, human PABP1 MLLE binding. inhibition, % at 20 µM. GST-MLLE / FITC-PAM2 fluorescence polarization. 360,000 compounds, 0.36% hits. P11940. AID 588489; in the data active means inhibition above about 35%, passing the limit was not always enough;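 further: plate controls were DMSO wells with GST-MLLE for no effect and wells lacking GST-MLLE protein for full effect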
# PHOSPHO1 inh – inhibitors of human PHOSPHO1 phosphatase. recombinant PHOSPHO1, absorbance phosphatase assay. Q8TCT1. inhibition, % at 13.3 µM. AID 1565. 290,000 compounds, 1.1% hits; in the data active means inhibition above about 60%
# APOBEC3A inh – human APOBEC3A DNA deaminase inhibition | AID 493011 | 330,000 compounds, 0.41% hits | inhibition, % at 20 µM | recombinant A3A, FAM/TAMRA ssDNA deamination fluorescence;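 active means at least 40% inhibition at 20 µM here, with at most 30% in a related deaminase screen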;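 further: plate controls were A3A with DMSO for no effect and wells lacking A3A enzyme for full effect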
# APOBEC3A confirm – APOBEC3A (human) deaminase inhibition, confirmed. 1,400 compounds, 63% hits. recombinant A3A, ssDNA deaminase UDG fluorescence assay. shares compounds with APOBEC3A inh. inhibition, % at 20 µM;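 active means inhibition reaching a set limit, 80% of the first screen's cutoff, at 20 µM in any replicate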;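 further: plate controls were DMSO wells with A3A for no effect and wells lacking A3A enzyme for full effect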
# UDG A3A counter – counter-screen for APOBEC3A inhibitors: UDG. UDG counterscreen, FAM/TAMRA uracil oligo fluorescence. inhibition, % at 20 µM. 1,000 tested, under 10 active. shares compounds with APOBEC3A inh
# * hit, by the source's call; i = inactive; ? = inconclusive; . = not tested or not shown; + = active, no number. Rows were chosen to be rich in hits. Some 2.6% of all compounds tested hit in one or more screens of this group. Unless noted, how the calls were made is not given here.
SMILES,eIF4H FP inh,APOBEC3G inh,PABP FP inh,MLLE-PAM2 inh,PHOSPHO1 inh,APOBEC3A inh,APOBEC3A confirm,UDG A3A counter
Cc1ccc(S(=O)(=O)N2CCOCC2)cc1NC(=O)CSc1ccc(Cl)cc1,.,-8,.,4,.,-2,.,.
O=C(CN1C(=O)NC2(CCCCC2)C1=O)NNC(=O)C1CC1,.,-4,.,2,.,3,.,.
O=C(CCN1C(=O)COc2ccccc21)NCc1ccco1,0,-1,i,4,29,64*,7,5
O=C(NC(=S)N1CCCc2ccccc21)c1ccco1,-3,-2,i,33,25,-1,.,.
O=C1N=c2ccccc2=C1c1sc(Nc2ccc(O)cc2)nc1O,?,.,i,18,-20,.,.,.
COc1cc(OC)c2ccc(=O)oc2c1C(CCN1CCCC1)c1ccc2c(c1)OCO2 (centres undefined),2,20,i,-3,40,64*,-1,.
Cc1ccc(/C=C2/NC(=O)N(Cc3ccccc3)C2=O)s1,?,-1,?,-64,14,1,.,.
COc1cccc(/C=N/Nc2ccc(C(=O)O)cc2)c1O,-6,-6,i,11,-4,-2,.,.
Cn1cnc(C(=O)N2CCN(C(=O)OC(C)(C)C)CC2)c1C(=O)N1CCN(C(=O)OC(C)(C)C)CC1,.,8,.,-155,.,46*,64*,0
CCN(c1ccccc1)S(=O)(=O)c1ccc(OC)c(NC(=O)CNCCc2ccccc2)c1,11,-4,i,1,38,-1,.,.
Clc1cccc(CNCCCSc2ncccn2)c1,5,-9,i,7,.,-4,.,.
O=C(CN1C(=O)NC2(CCSC2)C1=O)NCc1ccccc1 (centres undefined),-7,-9,i,-16,10,84*,-6,-2
COc1ccc(-c2noc(CSc3nc(-c4ccccc4)cc(=O)[nH]3)n2)cc1,-8,14,i,-112,102*,56*,22,.
CCCCn1c(=O)[nH]c(=O)c2c1nc(-c1ccccn1)n2CC,27,-3,i,-2,4,4,.,.
Nc1ccc(-c2ccc(N)c(C(=O)O)c2)cc1C(=O)O,34,12,i,-12,25,48*,37*,1
COc1ccccc1N1CCN(C(=O)c2ccc3nc(-c4ccco4)c(-c4ccco4)nc3c2)CC1,92,-4,i,13,-21,1,.,.
N/C(=N/S(=O)(=O)c1ccccc1)c1cccc([N+](=O)[O-])c1,1,-7,i,-6,-22,45*,0,0
COc1cc(C(=O)NCc2ccco2)c(Br)c(OC)c1OC,9,-3,i,-5,31,51*,-9,-3
Clc1ccc(Sc2oc(/C=N/n3cnnc3)cc2Br)cc1,4,25,i,-119,84*,43*,72*,-4
COc1ccc(NC(=O)CN(C)C(=O)c2cccc(S(=O)(=O)N3CCN(C)CC3)c2)cc1,.,7,.,-53,.,55*,16,.
O=C(CCNC(=O)c1ccc([N+](=O)[O-])cc1)Nc1nccs1,-2,13,i,-98,-28,47*,2,.
Cc1ccc(-n2c(C)cc(=O)cc2C)cc1[N+](=O)[O-],-2,-1,i,-2,12,1,.,.
CCOC(=O)C1=C(C)Nc2sc(C(=O)c3ccc(F)cc3)c(N)c2C1c1ccc(C(=O)OC)cc1 (centres undefined),-6,-3,i,9,-5,76*,-10,-1
Cc1c(CNCCc2ccccc2Cl)c(C(=O)O)c(C)n1-c1ccccc1,-5,-2,i,-19,22,2,.,.
Cc1cccc(C(=O)Nc2nnc(SCC(=O)Nc3ccc4c(c3)oc3ccccc34)s2)c1,-3,14,i,-136,5,81*,84*,-2
S=C(NCCc1ccccc1)N1CCN(C(=S)NCCc2ccccc2)CC1,.,-5,.,-103,.,-3,.,.
Cc1nc2scc(-c3ccc(C(C)C)cc3)c2c(=O)n1N,2,-2,i,-11,-7,0,.,.
